Compounds without any hit were thinned out: in the full panel of roughly 83,000, 20% have a hit.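 For each line, cells grew in 96-well plates with the test compound present at a single concentration for 48 hours.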 Unmarked numbers belong to inactive results. Calls of active or inactive are those of the source. How the source made its calls: active means growth percent below 10; inactive means the rest.

One assay deals with LOX IMVI melanoma. Put plainly: NCI-60 one-dose screen, 48 h (100 = growth as untreated, 0 = no growth, -100 = all killed). To be noted: 10 µM unless noted.
`Fc1ccc2c(c1)c(-c1nc(-c3c[nH]c4ncccc34)cs1)cn2CCCN1CCCCC1`: the growth was 44%. On the same count and under the same terms, the figure for `CN(C)c1ccc(N=C2C=CC(=O)C=C2)cc1` is 80.6%; for `Cc1ccncc1C(=O)O` it is 94%; for `COc1cc2ncnc(Nc3ccc(Oc4ccnc(C)c4)c(C)c3)c2cc1NC(=O)CC1CCSS1` (stereo not given) it is -87.8% (active). The same measure, in the same setting: the figure for `O=C1Nc2ccccc2/C1=C/c1cn(CCCn2c3ccccc3c(=O)c3ccccc32)c2ccccc12` is 86%. Same read-out and setting: the figure for `CCCCC[C@H]1CC=C2C(=O)C(Cl)=C[C@@H]2CC=CCCCC(=O)O[C@@H](CCCCC)CC=C2C(=O)C(Cl)=C[C@@H]2CC=CCCCC(=O)O[C@@H](CCCCC)CC=C2C(=O)C(Cl)=C[C@@H]2CC=CCCCC(=O)O1` is 14.5% [8 µM].

In the case of `O=C1c2ccccc2NC(c2cn(-c3ccccc3)nc2-c2cccs2)N1Cc1ccccc1` (stereo not given), the growth was 62.1%. Consider `COC(=O)[C@]12CC[C@@H](C)[C@H](C)[C@@H]1C1=CC[C@@H]3[C@@]4(C)C[C@@H](O)[C@H](O)[C@@](C)(CO)C4=CC[C@@]3(C)[C@]1(C)CC2`, for which the growth is -100% (active). Same read-out and setting: the figure for `Cn1c(=O)c2c(nc(Br)n2CC(=O)Nc2ccc(F)cc2)n(C)c1=O` is 96.7%; for `CCN(CC)CCCCCCNc1ccnc2cc(Cl)ccc12` it is 78%. Same read-out and setting: the figure for `C#CCC(C)(O)/C=C/C1=C(C)CCCC1(C)C` (stereo not given) is 96.4%.

A further assay relates to SK-MEL-28 melanoma. Described as above. To be noted: 10 µM unless noted.
In the case of `CC(C)(C)c1ccc(OCCCCCCCN2CCNCC2)cc1`, the growth is 53%. For the molecule `O=Cc1nc2ccccc2[nH]1`, the growth is 116%. Take `C[C@]12CC[C@@H]3c4ccc(O)cc4CC[C@H]3[C@@H]1C[C@H](O)[C@@H]2O`: the growth was 96.5%. On the same count and under the same terms, the figure for `Cn1c(=O)c2c(ncn2CCC(=O)Nc2ccc(F)cc2)n(C)c1=O` is 114%; for `CN(C)CCCCC(C(=O)CBr)(c1ccccc1)c1ccccc1` it is 23.6%. For the molecule `C[C@@H]1CCCCCCCCC[C@H](O)C(=O)C[C@@H](SC[C@@H](O)C(=O)O)C(=O)O1`, the growth was 107%. On the same count and under the same terms, the value for `O=C(N/N=C/c1ccccc1SSc1ccccc1/C=N/NC(=O)c1ccccc1)c1ccccc1` was 39.6%; that for `CC/C=C\C[C@H]1CC=C2C(=O)C=C[C@@H]2CC=CCCCC(=O)O[C@@H](CCCCC)CC=C2C(=O)C=C[C@@H]2CC=CCCCC(=O)O[C@@H](CCCCC)CC=C2C(=O)C=C[C@@H]2CC=CCCCC(=O)O[C@@H](CCCCC)CC=C2C(=O)C=C[C@@H]2CC=CCCCC(=O)O1` was 11.9% [7.9 µM]. Take `COc1ccc(NC(=S)N/N=C/c2ccccc2SSCCC(=O)OC[C@H]2O[C@H](O)[C@H](O)[C@@H](O)[C@@H]2O)cc1`: the growth was 85.3%. Take `Fc1ccc(Nc2nnc(-c3ccc(Cl)cc3)o2)cc1`: the growth was 106%. `COC(=O)[C@]12CC[C@@H](C)[C@H](C)[C@@H]1C1=CC[C@@H]3[C@@](C)(CC#N)C4=C(C[C@@]3(C)[C@]1(C)CC2)OC[C@]4(C)C=O`: the growth was -19.6% (active). Still for that read-out and setting: the value for `COc1ccc(/C=C/C(=O)NCC(C)O)cc1` (stereo not given) was 102%; that for `COc1cnc2c(c1)C(=O)c1c-2n(CCCNC(C)C)c(=O)c2cc([N+](=O)[O-])ccc12` was -62.6% (active); that for `Cn1cc(-c2csc(-c3cn(CCNC(=O)OC(C)(C)C)c4ccc(F)cc34)n2)c2cccnc21` was 88.7%. Regarding `NCCn1cc(-c2nc(-c3c[nH]c4ncccc34)cs2)c2cc(F)ccc21`, the growth is 101%.

Turning to `Cc1cc(N2CCCCC2)nc(N(CCNc2ccnc3cc(Cl)ccc23)Cc2ccco2)n1`, the growth is 38.9%.

With `Fc1ccc(Nc2nc(Nc3ccc(-c4nc5ccccc5[nH]4)cc3)nc(N3CCCC3)n2)cc1`, the growth was 47.7%. Same read-out and setting: the value for `Brc1ccc2c(c1)c(-c1nc(-c3c[nH]c4ncccc34)cs1)cn2CCCN1CCCCC1` was -84.8% (active). Same read-out and setting: the value for `O=C1CNCCN1` was 105%; that for `COC(=O)[C@]12CC[C@@H](C)[C@H](C)[C@@H]1C1=CC[C@@H]3[C@@]4(C)CC(=O)[C@H](OC(=O)c5ccco5)[C@@]5(C)COC(=C45)C[C@@]3(C)[C@]1(C)CC2` was 33%. On the same count and under the same terms, the value for `NCCn1cc(-c2nc(-c3c[nH]c4ncccc34)cs2)c2cc(Br)ccc21` was 99.4%; that for `Cc1cc(N2CCCCC2)nc(N(CCCNc2ccnc3cc(Cl)ccc23)Cc2ccco2)n1` was -23.5% (active); that for `CCCCC[C@H]1CC=C2C(=O)C=C[C@@H]2CC=CCCCC(=O)O[C@@H](CCCCC)CC=C2C(=O)C=C[C@@H]2CC=CCCCC(=O)O[C@@H](CCCCC)CC=C2C(=O)C=C[C@@H]2CC=CCCCC(=O)O1` was -48.7% [8.75 µM] (active). With `CCC(CC)C(=O)OC(C)COc1ccc(C(C)(C)C)cc1` (stereo not given), the growth was 101%.

For the molecule `CC/C(=N/NC(N)=O)c1ccccc1`, the growth was 101%. `N#CC1=C(N)Oc2c(sc3c(F)cccc23)C1c1ccc(Cl)cc1` (stereo not given): the growth is 49.6%. On the same count and under the same terms, the value for `CCCCC[C@H]1C/C=C2/C(=O)C(Cl)=C[C@@H]2C/C=C\CCCC(=O)O[C@@H](CCCCC)C/C=C2/C(=O)C(Cl)=C[C@@H]2C/C=C\CCCC(=O)O1` was -48.1% (active).

In the case of `c1ccc(-c2nc(Nc3ccc(-c4nc5ccccc5[nH]4)cc3)nc(N3CCOCC3)n2)cc1`, the growth is -82.9% (active). `Fc1ccc2c(c1)c(-c1nc(-c3c[nH]c4ncccc34)cs1)cn2CCCN1CCCCC1`: the growth was -68.3% (active). As for `CN(C)c1ccc(N=C2C=CC(=O)C=C2)cc1`, the growth was 97.4%.

As to `Cc1ccncc1C(=O)O`, the growth was 95.4%. `COc1cc2ncnc(Nc3ccc(Oc4ccnc(C)c4)c(C)c3)c2cc1NC(=O)CC1CCSS1` (stereo not given): the growth was -66% (active).

`O=C1Nc2ccccc2/C1=C/c1cn(CCCn2c3ccccc3c(=O)c3ccccc32)c2ccccc12`: the growth was 107%. Still for that read-out and setting: the value for `CCCCC[C@H]1CC=C2C(=O)C(Cl)=C[C@@H]2CC=CCCCC(=O)O[C@@H](CCCCC)CC=C2C(=O)C(Cl)=C[C@@H]2CC=CCCCC(=O)O[C@@H](CCCCC)CC=C2C(=O)C(Cl)=C[C@@H]2CC=CCCCC(=O)O1` was 52% [8 µM]; that for `O=C1c2ccccc2NC(c2cn(-c3ccccc3)nc2-c2cccs2)N1Cc1ccccc1` (stereo not given) was 97.3%; that for `COC(=O)[C@]12CC[C@@H](C)[C@H](C)[C@@H]1C1=CC[C@@H]3[C@@]4(C)C[C@@H](O)[C@H](O)[C@@](C)(CO)C4=CC[C@@]3(C)[C@]1(C)CC2` was -81% (active).

`Cn1c(=O)c2c(nc(Br)n2CC(=O)Nc2ccc(F)cc2)n(C)c1=O`: the growth is 118%.

As for `CCN(CC)CCCCCCNc1ccnc2cc(Cl)ccc12`, the growth was 106%. The same measure, in the same setting: the figure for `C#CCC(C)(O)/C=C/C1=C(C)CCCC1(C)C` (stereo not given) is 101%.

The record behind these values is PubChem BioAssay (NCI).
